PubChem BioAssay AID2391 (Southern Research Specialized Biocontainment Screening …, 2010)
Where “and” joins values, the source holds several entries; their conditions need not be identical. Equal values may be shown once. The campaign covered roughly 310,000 compounds. About 410 (0.13%) were called active. Not shown: some 2% with an inconclusive outcome. How the calls were made is not given here. These entries were drawn from the full list. Results with a measured potency or affinity are listed apart.

Assay: RSV antiviral activity via CPE protection, HEp-2 cells, primary 10 µM value included (AID 2391)
Details: RSV-induced CPE inhibition, at 10 µM, stronger effect = higher value

CPE inhibition, inactive:
COc1cccc(NC(=O)NCCCCc2ccccc2)c1 6.21%, CC(C)(C)c1ccc(O)c(O)c1 3.31%, Cc1cc(C(C)(C)C)c(O)c(C(C)(C)C)c1 -0.15%, NNC(=O)c1csc(-c2cccc(C(F)(F)F)c2)n1 9.01%, O=C(c1cc(Br)ccc1OC(F)F)N1CCN2CCCC2C1 (stereo not drawn) 0.87%, CCn1ncc(/C=C/C(=O)Nc2c(C)nn(Cc3ccc(Cl)cc3Cl)c2C)c1C 0.17%, O=C(/C=C/c1ccc(O)c(O)c1)O[C@@H]1C[C@](O)(C(=O)O)C[C@@H](O)[C@H]1O 39.5% and 4.56%, O=C(O)/C=C/c1ccc(O)c(O)c1 0.47%, COc1cc(OC)cc(C(=O)NC(=S)N2CCCCC2c2cccnc2)c1 (stereo not drawn) -0.07%, CCN1CCN(c2ccc(S(=O)(=O)N3CCCCC3)cc2NC(=O)CC(C)c2ccccc2)CC1 (stereo not drawn) -2.47%, Cc1ccsc1C(=O)OCC(=O)NC1CCCCC1C (stereo not drawn) 1.57%, CC1CN(C(C)C)C(C)CC1OC(=O)c1ccccc1 (stereo not drawn) -0.34%, COC(=O)c1ccc(COn2c(=O)c(C)[n+]([O-])c3ccccc32)cc1 2.27%, O=C(COc1ccc(Br)cc1Cl)NNC(=O)c1ccccc1 -0.21%, O=c1[nH]c(COc2ccc(Cl)cc2Cl)nc2ccccc12 20.4%, Cc1nc2c(C)cccn2c(=O)c1NC(=O)c1ccc2c(c1)OCO2 -0.9%, COc1cccc(CN(C(=O)c2ccccc2)C2CCS(=O)(=O)C2)c1 (stereo not drawn) 1.28%, N#CC(c1ccccc1)c1cccc(Cl)n1 (stereo not drawn) -0.33%, COc1ccc(C(=O)N2CC(c3ccccc3)CC2=O)cc1 (stereo not drawn) 1.75%, O=C1CC(c2ccccc2)CN1C(=O)c1ccccc1 (stereo not drawn) 0.02%, Cc1c(C(=O)N2CCC(C)CC2)sc2ncn(CC(=O)N3CCC(C)CC3)c(=O)c12 3.53%, Cc1ccc(-c2nnn(CC(=O)N(CC(=O)NC3CCCC3)c3ccc(F)cc3)n2)o1 2.25%, CC1Cc2ccccc2N1S(=O)(=O)c1cccc(C(=O)NCCCO)c1 (stereo not drawn) -0.32%, Cc1cc(C[n+]2ncsc2N)c2ncccc2c1 18.8%, Nc1ccc(Cl)c[n+]1Cc1cccc2cccnc12 50.2%, Nc1scn[n+]1Cc1cccc2cccnc12 19.5%, Cc1cc(C[n+]2cc(Br)ccc2N)c2ncccc2c1 81%, CCCC(=O)OC1CC(C)N(C(=O)c2ccccc2)c2ccc(C)cc21 (stereo not drawn) 7.5%, COc1ccc(CCNC(=O)COc2cc(C)cc3oc(=O)cc(C)c23)cc1 2.6%, Cc1c(-c2ccccc2Cl)nc2ccccc2c1C(=O)O 1.54%, Cc1c(-c2ccccc2)nc2ccccc2c1C(=O)O 0.81%, NC(=O)CC(NC(=O)Cc1ccc(Br)cc1)c1ccc(NCCN2CCCC2)c([N+](=O)[O-])c1 (stereo not drawn) 0.07%, CC(Oc1ccc(Cl)cc1Cl)C(=O)NNC(=O)C(=O)N1CCCC1 (stereo not drawn) 7.07%, COC(=O)NNC(=O)C(C)Oc1ccc(Cl)cc1Cl (stereo not drawn) 0.74%, COc1ccc(CCn2c(C)cc(C(=O)COC(=O)c3ccc(NC(=O)CC#N)cc3)c2C)cc1 4.94%, COc1ccc(C(=O)OCCc2ccc(O)cc2)cc1 1.11%, Cc1cc(-c2cc(C(=O)NCc3ccccc3)on2)nc(S(C)(=O)=O)n1 2.46%, Cc1ccccc1N(C(=O)CNC(=O)c1ccco1)C(C(=O)NC1CCCCC1)c1ccncc1 (stereo not drawn) 0.97%, CC(=O)NCCNC(=O)c1ccc(Cn2c(=O)[nH]c3ccsc3c2=O)cc1 0.58%, O=S(=O)(Nc1ccc(-c2ccc(N3CCOCC3)nn2)cc1)c1cc(Cl)ccc1Cl 1.29%, O=[N+]([O-])c1ccc(Cl)c(S(=O)(=O)Nc2cccc(-c3ccc(N4CCCC4)nn3)c2)c1 55%, Cc1ccc([N+](=O)[O-])cc1S(=O)(=O)Nc1cccc(-c2ccc(N3CCOCC3)nn2)c1 30.8%, O=[N+]([O-])c1ccc(Cl)c(S(=O)(=O)Nc2ccc(-c3ccc(N4CCOCC4)nn3)cc2)c1 0.86%, COc1ccccc1OCCn1ccnc1 0.82%, O=C(CC1C(=O)NCCN1Cc1cccc(Oc2ccccc2)c1)NCCn1cccn1 (stereo not drawn) 1.61%, CCn1ncc(CNC(=O)C2(C)CC2(Cl)Cl)c1C (stereo not drawn) 2.51%, O=C(O)/C=C/C(=O)NCCC(c1ccccc1)c1ccccc1 -0.16%, O=C(Nc1ccccc1)Nc1ccc(NC(=O)c2ccccc2O)cc1 1.31%, O=C(Nc1cccnc1)c1ccc(Cl)c(S(=O)(=O)N2CCCCC2)c1 10.1%, COc1cc(/C=C/c2cc(C(=O)O)c3ccccc3n2)cc(OC)c1O -0.63%, CCOc1cc(/C=C/c2cc(C(=O)O)c3ccccc3n2)ccc1OC 4.82%, COc1ccc(C2NC(=O)NC(C)=C2C(C)=O)cc1 (stereo not drawn) 2.63%, Cc1cc(Nc2ccccc2)nc(-c2ccccc2O)n1 21.2%, Cc1cc(Nc2ccc(Cl)cc2)nc(-c2ccccc2O)n1 14.1%, C[C@H]1CCC(=O)N(CCSc2ccc(Br)cc2)CC1 0.08%, CC(C)(C)c1n[nH]c2c1CCCC2 3.59%, COc1ccc2c(c1)Cc1sc(NC(=O)c3cccs3)nc1-2 7.1%, COc1ccc2c(c1)-c1nc(NC(=O)c3ccco3)sc1CC2 45.2%, Cc1nnc(SCC(=O)N2CCc3ccccc3C2)n1-c1ccccc1 2.35%, Cc1cc(C)c(NC(=O)CSc2nc3ccccc3c(=O)n2CCCN2CCOCC2)c(C)c1 -0.42%, COc1ccc(CNC(=O)C(C)Sc2nc3ccccc3c(=O)n2CCCN2CCOCC2)cc1 (stereo not drawn) -1.12%, C/C(N)=C(/C#N)C(=O)COC(=O)C(NS(=O)(=O)c1ccc(Cl)cc1)C(C)O (stereo not drawn) 0.82%, Cc1cc(C(=O)N2CCCC(N3CCN(c4cccc(Cl)c4)CC3)C2)nn1C (stereo not drawn) -0.33%, Cc1ccc(OCCCn2ccnc2)cc1C 0.08%, COc1cc(N)c(Cl)cc1C(=O)OCC(=O)Nc1cccnc1Cl 0.52%, COc1cc2c(cc1OC)[C@H](C)N(C(=O)CSc1nc(O)c(C(C)C)c(=O)[nH]1)CC2 0.69%, O=C(/C=C/c1ccc(OCCCF)cc1)N1CCOCC1 2.87%, O=C(/C=C/c1c(F)cccc1Cl)N1CCOCC1 0.12%, Cc1cc(C)n(-c2ccc(C(=O)OCC(=O)NCc3ccc(F)cc3)cc2)n1 0.92%, Cc1nc(-c2noc(-c3cccc(Cl)c3)n2)c(C(F)(F)F)o1 1.74%, CC(Nc1ccc2c(c1)OCCO2)C(=O)N1CCc2ccccc21 (stereo not drawn) 3.03%, CC(C(=O)N1CCc2ccccc21)n1cccc1 (stereo not drawn) 1.93%, CCOc1ccc(Br)cc1S(=O)(=O)Nc1ccc(C(=O)OCC(=O)Nc2ccc(C#N)cc2)cc1 2.94%, O=C(NC1CCN(S(=O)(=O)c2cccc(Cl)c2)CC1)C1CCCCC1 1.22%, CCOc1ccc(S(=O)(=O)NCCC(=O)Nc2nnc(C)s2)cc1 1.74%, CCCOc1ccc(N2C(=O)CC(N(CCc3ccc(OC)cc3)C(=O)c3ccccc3)C2=O)cc1 (stereo not drawn) 3.8%, CCCOc1ccc(N2C(=O)CC(N(Cc3ccccc3)N=O)C2=O)cc1 (stereo not drawn) -0.02%, N#C/C(=C\c1ccccc1O)C(=O)Nc1ccccn1 9.95%, COc1cc(/C=N/NC(=O)COc2c(C)cc([N+](=O)[O-])cc2C)ccc1OC(=O)c1ccccc1Br 5.39%, Cc1cc([N+](=O)[O-])cc(C)c1OCC(=O)N/N=C/c1ccc(OC(=O)c2ccccc2)cc1 10.1%, COc1cc(-n2c(=O)c3ccccc3n(Cc3cc(=O)n4ccccc4n3)c2=O)cc(OC)c1OC 2%, CCOc1ccc(-n2c(=O)c3sccc3n(Cc3ccc(C)cc3)c2=O)cc1 2.63%, Cc1sc2c(c1C)c(=O)n(-c1ccc(Cl)cc1)c(=O)n2Cc1cc(=O)n2ccccc2n1 8.46%, Cc1ccc(-n2c(=O)c3c4c(sc3n(Cc3cc(=O)n5ccccc5n3)c2=O)CCC4)cc1C 9.89%, Cc1ccc(-n2c(=O)c3c(C)c(C)sc3n(Cc3cc(=O)n4ccccc4n3)c2=O)cc1C 11.6%, O=c1c2sccc2nc(SCc2cc(=O)n3ccccc3n2)n1Cc1ccccn1 0.36%, Cc1sc2ncnc(N3CCC(C(=O)Nc4ccc(Br)cc4Br)CC3)c2c1C 10.1%, CCOC(=O)c1cc(-c2ccccc2)n(Cc2cc(CC)no2)n1 2.08%, Cc1ccc(-n2nc3c(c2NC(=O)c2ccco2)CS(=O)(=O)C3)cc1 1.04%, Cc1ccc(S(=O)(=O)Nc2ccncc2)c(C)c1N(C)S(=O)(=O)c1ccc(Cl)cc1 3.66%, CCOC(=O)c1c(C)nc2c(c1-c1cc(OC)ccc1OC)C(=O)c1ccccc1-2 0.88%, CN(C)[C@@H]1CCC[C@@H]1OC(=O)C(c1ccccc1)c1ccccc1 1.33%, COc1ccc(C(=O)NCc2nnc(SCC(=O)Nc3cc(C)on3)o2)cc1OC 0.22%
